Data from the supplement of paper PMC11417369.
In all, about 25,000 sequences were measured (“ln(normalized median fluorescence intensity)”: median about 6.7, highest 2% from about 10 on). What follows is part of a selection rich in the highest values, with near analogues and random picks from the rest.

What follows are sequences tested on PfHDP1 homeodomain (GST-tagged) (assay: gcPBM binding intensity (ln(normalized median fluorescence intensity)); higher = stronger DNA binding).
Summary of the method: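 Each value is the highest Masliner-normalised natural-log median intensity across replicate spots of either orientation of a probe. The probes were primer-extended double-stranded 36-bp intergenic genomic sequences on an Agilent 4 × 180k array, alongside negative controls, exposed for 1 h to GST-tagged P. falciparum DNA-binding domains expressed in E. coli. Bound protein was picked up with Alexa488 anti-GST antibody and scanned at 488 nm.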

| Sequence | gcPBM binding intensity (ln) |
| --- | --- |
| AAAATATAATATAATGCACACATAAACAAAAAAAAA [CACACA_site8161] | 10.1 |
| TGATATTTAAATTTTGCACACGCATATGAAATTAGG [CACACA_site1034] | 10.1 |
| ATAATATATTTTTGAACACACAATATAGATTTATAT [CACACA_site7857] | 6.35 |
| ATATATGCATATTATACACACATATGTATATACATT [CACACA_site965] | 7.81 |
| TTTTCAATATATATTTGTACTTTATTTTATGATATT [GTGCAC_negctrl_site732] | 6.71 |
| TTTTCATTTTTCTTTACACACATATATTTATTTATA [CACACA_site7119] | 7.15 |
| TAACCTAAAATAACTACACACACATAAAAAAAAAAA [CACACA_site8807] | 6.58 |
| CTGTACACTTAAACGGTGCAAAAAGAAAAAAAAGAA | 10.6 |
| CAAATAGCTAGCTGTGCACACAAACATATTTTCCAA [CACACA_site879] | 11 |
| AATATATTGCACCATTGGACCTGAATAATTCTTCCA [CACACA_negctrl_site1071] | 11.4 |
| TAAAATAAATTGTGCACACATATTTATAAATATGAA [CACACA_site2331] | 10.7 |
| TAATATAATATATGCACACAAATATGTATATATGTG [CACACA_site2134] | 9.77 |
| TATAATAATACTTATTGTACTATTAGTTTAATTCAT [XGTACX_site6638] | 6.15 |
| TATATAATATATTAATGTACTTAAAATATATTCTAT [XGTACX_site1235] | 6.16 |
| ACATTCTGATGGTGATTATTAATTATTACAAAAATT [CACACA_negctrl_site283] | 6.01 |
| ATACATAAAATTAAAACACACATTTGATTAAATACG [CACACA_site7088] | 6.6 |
| TAAAGGTGAACAATACGTACATAAGAACTTATGAGG [XGTACX_site4216] | 6.43 |
| TATATATATATATGTGCACACATAAAGATATTATTT [CACACA_site3734] | 10.6 |
| ATACCATATAATTATGTGAGAAAATATAATATTCAT [CACACA_negctrl_site310] | 6.55 |
| AATACAAAAAAAGGTACACACATAATATATTTATTA [CACACA_site2628] | 6.46 |
| TAATAAATAAAAACATGTACATATATACATATATGT [XGTACX_site485] | 6.35 |

| Sequence | gcPBM binding intensity (ln) |
| --- | --- |
| TTAATAATAAAAAGGAGTACACTAATATACTATAAA [XGTACX_site2346] | 6.35 |
| ATTTTTTTTTTTTTTTTTTTTTTTTTTTTTTTTTTT [CACACA_negctrl_site1364] | 7.45 |
| TTATAATAGTTAATATGTACATATTTAATAAATAAT [XGTACX_site3183] | 6.23 |
| TTTCAAATGGAATGTGTGCACATAAATGTAAATAAA | 10.8 |
| AATATATTTATGCTCATGCACTTTTTTTTTTTTTTT [GTGCAC_site9654] | 10 |
| AAAGTAGGCTTATATGCACACTTTGAAATATTATAA [CACACA_site5117] | 9.77 |
| TTATGGTGCATGAAATCACACATTGATATATATGCT [CACACA_site5352] | 8.81 |
| AAAAATAAAATATATACATGCATATACATATTATAT [TGCATGCA_site668] | 6.31 |
| ATAAAGCCATACAATACACACATTTTACATGGGGGT [CACACA_site9072] | 7.27 |
| TCTATTATCCTTTGCACACAAAATAAATGAAAAAAT [CACACA_site3029] | 9.75 |
| AAGATTAAAAATTGCACACAAAAATATATTTTCTAT [CACACA_site1305] | 9.78 |
| GAACATTTATTGTGTGTGCACAATTCTTTTTTAACC [GTGCAC_site9697] | 10.2 |
| TGCACAAAGTTATGCACACACCTAAAATTAATTTTT [CACACA_site7385] | 10.5 |
| TTTTTATATTTCAACATATCACAATTTTATATATCT [CACACA_negctrl_site178] | 6.43 |
| ACTACGTGTCAAAAATATTAATTACAAATGAATAAA [GTGCAC_negctrl_site248] | 6.08 |
| CATTTGCACCCGCACACACACATAAAAAGAAAAATA [CACACA_site4350] | 10.7 |
| TTAAAAAAATTAATATGTACATATATTTATATATAT [XGTACX_site5317] | 6.54 |
| ACTATCATTTTTTTAACACACAAAAAAAATAAAATA [CACACA_site3519] | 6.44 |
| TACATAAACATTTATACACACATTATAAATACATAT [CACACA_site4386] | 6.74 |
| TCATATAATATTTATATGCACACTTTTCTATATATA [CACACA_site4075] | 8.75 |
| TGAAATAAATAATGCACACTCTACAGATATACGTAT [CACACA_site5270] | 10.1 |

| Sequence | gcPBM binding intensity (ln) |
| --- | --- |
| TTTTTCATAAAACACACACACAAAAATAATGTGGAA [CACACA_site3687] | 6.56 |
| GTGTATTTTGTGCGCACACACATGCAAAAAGAAATA [CACACA_site6660] | 9.54 |
| TAATATAATGATGCAGTGCATATGTTAAAATGAAAA | 8.68 |
| ATGTATGTATAATATACACACTCACAAGCATTCAAA [CACACA_site4306] | 6.75 |
| TATCATATATAAAGAGGTACGTAAGAATAGAAAATT [XGTACX_site798] | 7.27 |
| TTATGGAAAAATATAACACACAATGATTTTTTATAA [CACACA_site1831] | 6.33 |
| AATAATATTAACACACGTACAAAAGCAAACAACCAA [XGTACX_site7410] | 7.16 |
| ATTATCCATGCATTTACACACACACCCAAAAAAATT [CACACA_site4101] | 7.67 |
| TATATGTATGTTTGTGTGCACACATAAATATTATAT | 10.5 |
| AAAATTAACGAGTGCACACATATTTAGATAAAATAC [CACACA_site2936] | 11.3 |
| TAATATAATCTGAGTGCACACAAATAAATAAACATA [CACACA_site8032] | 11.2 |
| ACATTAAAAAATTGTTTGCACTATATAAAATATTAA [GTGCAC_site9728] | 8.82 |
| ATGCATACACTTATATGTACACATTTACATATTATT [XGTACX_site2841] | 6.93 |
| ATGCTTTTATGCACACGTACAAAAATATTATATAAT [XGTACX_site5589] | 10.9 |
| TTCATATAATTCATCTGTACATATTGATAGTATGCA [XGTACX_site6386] | 6.29 |
| GAACACTAATAATGTTGTACACGTAATTATATATTT [XGTACX_site777] | 6.53 |
| AAATGTGTTAATGTGCGTACACATATATATAATATT [XGTACX_site2792] | 6.66 |
| TAAATTAATACCTATGCACACATTTTTTTTTTTAAA [CACACA_site1238] | 8.59 |
| ATATATTTATTTTGTGCACACAACGCAAACCTTTTA [CACACA_site3508] | 11.3 |
| CAGTTTACTAATATTGCACACGAATATGAAAAAGAG [CACACA_site8941] | 9.89 |
| TTTTATCACATTATTGCACACACATAAAGAAAAAAA [CACACA_site8922] | 9.63 |

| Sequence | gcPBM binding intensity (ln) |
| --- | --- |
| AATTCGTACCTCATTTGTACATATATATATATATAT [XGTACX_site5513] | 9.34 |
| ATTTACATTATATTGAATATGCCATATTATATTATT [CACACA_negctrl_site811] | 6.59 |
| TAAATTATAAATTGCACACATATTTTTATATTTATA [CACACA_site2976] | 10.2 |
| TGTGTTCATATATGCACACGCATATATATTATTGTT [CACACA_site3822] | 9.67 |
| AAAATCATTCCAAAGACATGCATTTTGCAAATAAAA [TGCATGCA_site461] | 9.22 |
| ATATATGTATGTTAGACACACATATTATAATATGTT [CACACA_site116] | 6.5 |
| AATTATAAATCTTGCACACAAAAAAAATAATAAAAA [CACACA_site2434] | 8.67 |
| ATTTATATATCGCCCACACACATGTGATTATTTATA [CACACA_site6905] | 7 |
| ATATATATTATGTGTGTGCACTTTTGTTATTATTAT | 9.03 |
| AATTGTTAATGGTACGAACACACATATAAAGATGCA [CACACA_site2043] | 6.76 |
| ATGTCTAATTTTGATGCACACTTTTGTGCAATTAAA [CACACA_site5589] | 11 |
| TTTTTATATATATGTATAAATATTTTTTCTATTTAT [XGTACX_negctrl_site606] | 6.46 |
| GTTCTTTCAAATTATACACACCAAAAAAAAAAAAAA [CACACA_site5660] | 6.62 |
| TAATATTCAATTATACGTACACATATATATATATAT [XGTACX_site4245] | 9.22 |
| AAAAATAAAAAAATAAAAAATAAAAAAATAAAAAAT [CACACA_negctrl_site1425] | 6.64 |
| TATTTTTATATTTTTGCACACATTCTTTACTCTTCA [CACACA_site2211] | 10.6 |
| AAAATTAGATTATGCACACACACTTAAAAATAATAA [CACACA_site1975] | 10.1 |
| ATTTTTTTTTTTTTATGTACATATAGGTGCAAATCA [XGTACX_site6748] | 11.1 |
| TATTATATGTATTGCACACCTTCAACAACTACTTCT [CACACA_site655] | 10.6 |
| TAGTTAACAAATAATGCACACAAATGGATAAAATTA [CACACA_site9240] | 10.6 |
